{"source": "the supplement of paper PMC9694430", "note": "Counter-ions that a name gives are not always drawn.", "data": [{"test_system": "LOC_OS07G07230-cb001", "experiment": "thermal shift delta Tm vs DMSO control; higher = stronger stabilization (binding)", "conditions": "12.5 µM; protein concentration 2 µM", "summary_of_the_method": "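Rice kinase domain constructs were expressed in E. coli, purified, and tested by differential scanning fluorimetry with compound added in DMSO. Each well of a 96-well plate held 19.5 μl of 2 μM kinase in 100 mM potassium phosphate pH 7.5, 150 mM NaCl, 10% glycerol and 5 × SYPRO Orange, and fluorescence was read from 25°C to 95°C at 0.05°C/s. The melting temperature shift is the mean of triplicates, taken against protein with DMSO alone after Boltzmann fitting.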", "units": {"thermal shift delta Tm": "°C"}, "values": [{"smiles": "CC(C)(C)c1cnc(CSc2cnc(NC(=O)C3CCNCC3)s2)o1", "thermal shift delta Tm": -0.01}, {"smiles": "CN(C)C/C=C/C(=O)Nc1cc2c(Nc3ccc(F)c(Cl)c3)ncnc2cc1O[C@H]1CCOC1", "note": "[Afatinib (BIBW2992) Dimaleate]", "thermal shift delta Tm": 0.08}, {"smiles": "O=C1c2c(O)cc(O)cc2OC(c2ccc(O)c(O)c2)C1O", "note": "(configuration not stated) [Taxifolin (Dihydroquercetin)]", "thermal shift delta Tm": 0.52}, {"smiles": "CCN(CC)CCNC(=O)c1c(C)[nH]c(/C=C2\\C(=O)Nc3ccc(F)cc32)c1C", "note": "[Sunitinib Malate]", "thermal shift delta Tm": 0.56}, {"smiles": "COc1cc(Nc2ncc(F)c(Nc3ccc4c(n3)N(COP(=O)(O)O)C(=O)C(C)(C)O4)n2)cc(OC)c1OC", "note": "[Fostamatinib (R788)]", "thermal shift delta Tm": 0.44}, {"smiles": "CC(C)(C)c1nc(-c2ccc(NC(=O)Nc3cccc(C(F)(F)F)c3)c3ccccc23)c2c(N)nccn12", "note": "[kira6]", "thermal shift delta Tm": 0.14}, {"smiles": "CNC(=O)c1cc(Oc2ccc(NC(=O)Nc3ccc(Cl)c(C(F)(F)F)c3)cc2)ccn1", "note": "[Sorafenib Tosylate]", "thermal shift delta Tm": 0.6}, {"smiles": "CC(=O)Nc1nc(C)c(-c2ccc(Cl)c(S(=O)(=O)NCCO)c2)s1", "thermal shift delta Tm": -0.01}, {"smiles": "CCc1nc(-c2cccc(C)c2)c(-c2ccnc(NC(=O)c3ccccc3)c2)s1", "thermal shift delta Tm": -0.21}, {"smiles": "C[C@@]1(C(=O)Nc2ccc(F)nc2)CCCN1c1nc(Nc2cc(C3CC3)n[nH]2)c2cccn2n1", "thermal shift delta Tm": 0.05}, {"smiles": "COc1ccc(Cl)cc1NC(=O)Nc1cc(C)nc2ccccc12", "thermal shift delta Tm": 0.62}, {"smiles": "C=CC(=O)Nc1cccc(Nc2nc(Nc3ccc(OCCOC)cc3)ncc2F)c1", "thermal shift delta Tm": 0.63}, {"smiles": "CC(C)c1c2cc(-c3ccnc(NC4CCC(NC5CCOCC5)CC4)n3)ccc2nn1C", "note": "(configuration not stated)", "thermal shift delta Tm": 0.55}, {"smiles": "C[C@H]1CNC(=O)c2cnn3ccc(nc23)N[C@H](C)c2cc(F)ccc2O1", "thermal shift delta Tm": 0.8}, {"smiles": "Cn1cc(-c2ccc3c(c2)CCN3C(=O)Cc2cccc(C(F)(F)F)c2)c2c(N)ncnc21", "thermal shift delta Tm": 4.19}, {"smiles": "Cn1c(=O)c(F)c(Nc2ccc(I)cc2F)c2c(=O)n(C[C@@H](O)CO)cnc21", "thermal shift delta Tm": 0.02}, {"smiles": "CNC(=O)c1cccc(-c2ccc3c(N4CCOC[C@@H]4C)nc(N4CCOC[C@@H]4C)nc3n2)c1", "note": "[Vistusertib (AZD2014)]", "thermal shift delta Tm": 0.29}, {"smiles": "Cc1nc(Nc2cnn(C3CCNCC3)c2)nc2c1N(C)C(=O)c1cc3ccccc3cc1N2C", "thermal shift delta Tm": 0.2}, {"smiles": "COc1cc2/c(=N/c3ccc(Br)cc3F)nc[nH]c2cc1OCC1CCN(C)CC1", "note": "[Vandetanib (ZD6474)]", "thermal shift delta Tm": 0.94}, {"smiles": "CCn1c(C(=O)N(C2CC2)C2CC2)cc2c3c(ncn3C)c(Nc3cc(C)n(C)n3)nc21", "thermal shift delta Tm": 0.76}, {"smiles": "OCCn1cc(-c2cnc3nnn(Cc4ccc5ncccc5c4)c3n2)cn1", "thermal shift delta Tm": 0.97}, {"smiles": "N#CC[C@H](C1CCCC1)n1cc(-c2ncnc3[nH]ccc23)cn1", "thermal shift delta Tm": -0.53}, {"smiles": "CCn1nc(C2CCN(C(=O)CCO)CC2)nc1-c1cnc(N)c(-c2nnc(C(C)(C)C)o2)n1", "thermal shift delta Tm": 0.4}, {"smiles": "CC(C)(C)c1cc(NC(=O)Nc2ccc(Oc3ccnc4[nH]c(=O)cnc34)cc2F)n(-c2ccccc2)n1", "thermal shift delta Tm": -0.1}, {"smiles": "CO[C@H]1CC[C@H](N2C(=O)CNc3ncc(-c4ccc(C(C)(C)O)nc4)nc32)CC1", "thermal shift delta Tm": 0.66}, {"smiles": "CC[C@@H]1C(=O)N(C)c2cnc(Nc3ccc(C(=O)N[C@H]4CC[C@H](N5CCN(CC6CC6)CC5)CC4)cc3OC)nc2N1C(C)C", "note": "[Volasertib (BI 6727)]", "thermal shift delta Tm": -0.12}, {"smiles": "COc1ccc2c(c1)[C@]1(C[C@H]1c1ccc3c(/C=C/c4ccc(CN5C[C@@H](C)O[C@@H](C)C5)cc4)n[nH]c3c1)C(=O)N2", "thermal shift delta Tm": -0.28}, {"smiles": "O=C(Nc1nc2cccc(-c3ccc(CN4CCS(=O)(=O)CC4)cc3)n2n1)C1CC1", "note": "[Filgotinib (GLPG0634)]", "thermal shift delta Tm": 0.58}, {"smiles": "CCn1c(-c2nonc2N)nc2c(C#CC(C)(C)O)ncc(OC[C@H]3CCCNC3)c21", "thermal shift delta Tm": 0.32}, {"smiles": "Cc1cnc(Nc2ccc(OCCN3CCCC3)cc2)nc1Nc1cccc(S(=O)(=O)NC(C)(C)C)c1", "thermal shift delta Tm": 0.07}, {"smiles": "Cc1cc(Nc2cc(N3CCN(C)CC3)nc(/C=C/c3ccccc3)n2)n[nH]1", "note": "[ENMD-2076 L-(+)-Tartaric acid]", "thermal shift delta Tm": 0.39}, {"smiles": "CC#CC(=O)N1CC[C@@H](n2c(=O)n(-c3ccc(Oc4ccccc4)cc3)c3c(N)ncnc32)C1", "note": "[ONO-4059 (GS-4059) hydrochloride]", "thermal shift delta Tm": 0.73}, {"smiles": "CCN1CCN(Cc2ccc(Nc3ncc(F)c(-c4cc(F)c5nc(C)n(C(C)C)c5c4)n3)nc2)CC1", "thermal shift delta Tm": 0.37}, {"smiles": "CN(C)C[C@@H]1CCn2cc(c3ccccc32)C2=C(C(=O)NC2=O)c2cn(c3ccccc23)CCO1", "thermal shift delta Tm": 0.33}, {"smiles": "CN1CCN(Cc2ccc(NC(=O)Nc3ccc(Oc4ccnc(N)n4)cc3)cc2C(F)(F)F)CC1", "thermal shift delta Tm": -1.04}, {"smiles": "O=C(NOCCO)c1ccc2cncn2c1Nc1ccc(I)cc1F", "thermal shift delta Tm": 0.91}, {"smiles": "CCCCCCCCCCCCc1ccc(S(=O)(=O)Nc2nncs2)cc1", "thermal shift delta Tm": 0.24}]}]}
